“And” between values parts separate entries of the source, which are not always exact repeats. Equal values may be shown once. Inconclusive results are not listed. The source made the active and inactive calls. Unless noted, calls come from the whole dose curve.
How the values were obtained:
[1] = Nuclear factor erythroid 2-related factor 2/antioxidant responsive element (Nrf2/ARE) small molecule agonists: luciferase reporter gene qHTS assay in human keratinocytes (AID 1919969); note: nearly all actives have a fitted effect of over 35% in size; note: potency is the fitted concentration of half-maximal effect
[2] = biological target: Gonadotropin-releasing hormone receptor (Homo sapiens) (UniProt P30968); assay: Human gonadotropin-releasing hormone receptor (GnRHR) small molecule agonists, calcium flux assay in GnRHR-HEK293 cells (AID 1920063); note: nearly all actives have a fitted effect of over 35% in size
Procedure, shortened: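 Agonist mode: compounds at 15 concentrations, in triplicate, went onto calcium dye-loaded GnRHR-HEK293 cells. Intracellular calcium was then followed as 480/540 nm fluorescence at 1 s intervals over 3 min.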

[3] = biological target: KiSS-1 receptor (Homo sapiens) (UniProt Q969F8); assay: Human kisspeptin (KISS1R) small molecule agonists, calcium flux assay in KISS1R-HEK293 cells (AID 1920064; active = well fitted activation curve with a large enough effect in the repeat runs)
Procedure, shortened: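 Agonist mode: intracellular calcium rise tracked at 1 s intervals over 3 min (480/540 nm) immediately after compound addition to dye-loaded KISS1R-HEK293 stable cells. Each compound tested at 15 concentrations in triplicate.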

[4] = G protein-coupled receptor (GPCR) small molecule agonists, calcium flux assay: HEK293 wild type cell line counter screen (AID 1920065)
Procedure, shortened: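 Calcium flux counter screen: compound added in agonist mode at 15 concentrations in triplicate to dye-loaded parental HEK293 cells. Fluorescence (480/540) read kinetically for 3 min; ATP served as positive control.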

[5] = p53 small molecule agonists, cell-based qHTS assay with human liver microsomes (AID 1963577);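 note: p53 response element beta-lactamase reporter cells with liver microsomes plus NADPH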
Procedure, shortened: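 With metabolic activation: human liver microsomes (0.5 mg/mL final) plus NADPH (0.5 mg/mL final) added alongside compounds to p53RE-bla cells; 16 h 37 C exposure; beta-lactamase read by LiveBLAzer fluorescence.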

[6] = p53 small molecule agonists, cell-based qHTS assay with rat liver microsomes (AID 1963578)
Procedure, shortened: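 Metabolic activation by rat liver microsomes and NADPH, each 0.5 mg/mL final, added right after compounds to p53RE-bla reporter cells (4,000/well, plated 5 h earlier). 16 h at 37 C, then LiveBLAzer substrate for 2 h at room temperature in the dark; fluorescence read-out.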

[7] = p53 small molecule agonists, cell-based qHTS assay with human liver microsomes: qHTS cell viability counter screen (AID 1963579); note: nearly all actives have a fitted effect of over 45% in size; note: potency is the fitted concentration of half-maximal effect
Procedure, shortened: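 Metabolic activation used human liver microsomes and NADPH, both 0.5 mg/mL final, over 16 hours at 37 C on p53RE-bla cells (4,000/well). Cytotoxicity measured by CellTiter-Glo luminescence, 30 min at room temperature.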

[8] = p53 small molecule agonists, cell-based qHTS assay with rat liver microsomes: qHTS cell viability counter screen (AID 1963580); note: nearly all actives have a fitted effect of over 45% in size
Procedure, shortened: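 Cytotoxicity counter screen: intracellular ATP read by CellTiter-Glo luminescence in the p53 reporter wells. HCT-116 p53RE-bla cells were treated for 16 h at 37 C alongside rat liver microsomes and NADPH, each 0.5 mg/mL final.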

[9] = p53 small molecule agonists, cell-based qHTS assay: qHTS cell viability counter screen (AID 1963581); note: nearly all actives have a fitted effect of over 45% in size
Procedure, shortened: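 Counter screen read by CellTiter-Glo luminescence (ATP content, 30 min at room temperature), run in the same wells as the beta-lactamase reporter read. HCT-116 p53RE-bla cells saw compounds for 16 h at 37 C.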

[10] = p53 small molecule agonists, cell-based qHTS assay (AID 1963582; active = well fitted activation curve with a large enough effect in the signal ratio in the repeat runs, not every such curve was filed as active; the % refers to the signal ratio)
Procedure, shortened: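 Read-out is beta-lactamase FRET fluorescence after 2 h at room temperature with LiveBLAzer B/G substrate. p53 response element-bla cells were treated 16 h at 37 C with compounds in DMSO, added 5 h after seeding.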

[11] = biological target: 5-hydroxytryptamine receptor 2A (Homo sapiens) (UniProt P28223); assay: 5-hydroxytryptamine receptor 2A (HTR2A) small molecule antagonists, cell-based qHTS assay (AID 1963586); note: nearly all actives have a fitted effect of over 45% in size
Procedure, shortened: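 CHO cells stably expressing human HTR2A were plated for 18 h at 37 C, then loaded with calcium dye for 1 h. Compounds were preincubated 5 min at room temperature before DOI (4 nM solution) was added. Kinetic fluorescence was read for 3 min.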

[12] = biological target: Muscarinic acetylcholine receptor M1 (Homo sapiens) (UniProt P11229); assay: Cholinergic receptor muscarinic 1 (CHRM1) small molecule antagonists, cell-based qHTS assay (AID 1963588); note: nearly all actives have a fitted effect of over 40% in size
Procedure, shortened: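 Compounds were tested at 15 concentrations in three independent runs. Dye-loaded CHRM1-CHO cells were exposed 5 min at room temperature before stimulation by acetylcholine added at 50nM. Intracellular calcium was read kinetically on FDSS for 3 min.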

[13] = biological target: Muscarinic acetylcholine receptor M1 (Homo sapiens) (UniProt P11229); assay: Cholinergic receptor muscarinic 1 (CHRM1) small molecule agonists, cell-based qHTS assay (AID 1963589); note: nearly all actives have a fitted effect of over 35% in size
Procedure, shortened: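 Agonist-mode calcium-flux screen: compounds at 15 concentrations, three independent runs, were pin-transferred onto dye-loaded human CHRM1-CHO cells. Fluorescence was then recorded kinetically every second over minutes.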

[14] = cAMP Responsive Elements (CRE) small molecule agonists, cell-based qHTS assay (AID 1963590)
Procedure, shortened: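 Agonist mode: compound added to CRE-bla HEK 293T cells (2,000/well, 18 h after plating) for 3 h at 37 C/5% CO2. Reporter activity detected via FRET beta-lactamase substrate, 2 h room-temperature loading.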

[15] = cAMP Responsive Elements (CRE) small molecule antagonists, cell-based qHTS assay (AID 1963591; active = well fitted inhibition curve with a large enough effect in the signal ratio in the repeat runs, not every such curve was filed as active; the % refers to the signal ratio)
Procedure, shortened: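 Antagonist mode: compounds are added alongside the adenylyl cyclase activator NKH477 (0.25 uM final) to CRE-bla HEK293T cells for 3 h. LiveBLAzer FRET substrate, 2 h at room temperature, reports bla expression.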

[16] = biological target: Beta-2 adrenergic receptor (Homo sapiens) (UniProt P07550); assay: Adrenergic beta2 receptor (ADRB2) small molecule antagonists, cell-based qHTS assay (AID 1963592); note: series mostly up to about 92 µM; nearly all actives have a fitted effect of over 50% in size
Procedure, shortened: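 Assay format: CHO-ADRB2 cells, 18-20hr seeding at 37C/5% CO2, then compound plus 1nM isoproterenol agonist mix for 0.5hr RT. Homogeneous time-resolved fluorescence cAMP detection after 1hr, expressed as 665/615 nm ratio.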

[17] = biological target: D(2) dopamine receptor (Homo sapiens) (UniProt P14416); assay: Dopamine D2 receptor (DRD2) small molecule agonists, cell-based qHTS assay (AID 1963594); note: nearly all actives have a fitted effect of over 35% in size
Procedure, shortened: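 cAMP accumulation in DRD2-HEK293 cells measured by HTRF after 1 h detection; compounds added 10 min before NKH477 (200nM […]) forskolin-analogue stimulation, 30 min at room temperature, with Ro20-1724 present at 0.1 mM final.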

[18] = biological target: D(2) dopamine receptor (Homo sapiens) (UniProt P14416); assay: Dopamine D2 receptor (DRD2) small molecule antagonists, cell-based qHTS assay (AID 1963595; active = well fitted inhibition curve with a large enough effect in the signal ratio in the repeat runs, with a control signal flat; the % refers to the signal ratio)
Procedure, shortened: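 HEK293 cells stably expressing DRD2, preincubated with 0.1 mM Ro20-1724 and compounds 10 min, were stimulated with 200 nM NKH477 plus 12 nM quinpirole for 30 min at room temperature; cAMP measured by HTRF (665/620 nm).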

[19] = biological target: 5-hydroxytryptamine receptor 2A (Homo sapiens) (UniProt P28223); assay: 5-hydroxytryptamine receptor 2A (HTR2A) small molecule agonists, cell-based qHTS assay (AID 1963587); note: nearly all actives have a fitted effect of over 30% in size
Procedure, shortened: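 Kinetic calcium-flux fluorescence (2 min, 1 sec intervals) after compound addition in agonist mode. HTR2A-CHO cells were cultured 18 h, then dye-loaded 1 h at 37 C.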

[20] = biological target: Beta-2 adrenergic receptor (Homo sapiens) (UniProt P07550); assay: Adrenergic beta2 receptor (ADRB2) small molecule agonists, cell-based qHTS assay (AID 1963593);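 note: CHO cells stably overexpressing human ADRB2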
Procedure, shortened: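 CHO cells stably over-expressing ADRB2 were plated overnight at 37C, then dosed with compounds plus a stimulation mix containing 100uM IBMX and 25uM Ro-20-1724 for 0.5hr at room temperature. cAMP was measured by HTRF competition, 1hr.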

Measured: Potency

Chain of KiSS-1 receptor (Homo sapiens) (Q969F8 whole entry, looked up): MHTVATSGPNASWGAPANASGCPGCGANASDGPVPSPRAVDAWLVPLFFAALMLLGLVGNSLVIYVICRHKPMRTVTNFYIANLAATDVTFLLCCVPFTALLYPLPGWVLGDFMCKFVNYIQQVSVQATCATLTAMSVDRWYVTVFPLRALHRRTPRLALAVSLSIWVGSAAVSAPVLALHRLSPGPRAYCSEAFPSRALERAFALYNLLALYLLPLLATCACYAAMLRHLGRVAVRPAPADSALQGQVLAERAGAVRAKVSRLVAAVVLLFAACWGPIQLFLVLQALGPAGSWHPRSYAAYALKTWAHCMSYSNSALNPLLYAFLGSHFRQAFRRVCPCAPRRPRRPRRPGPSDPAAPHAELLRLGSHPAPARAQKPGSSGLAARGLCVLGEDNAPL
Chain of 5-hydroxytryptamine receptor 2A (Homo sapiens) (P28223 whole entry, looked up): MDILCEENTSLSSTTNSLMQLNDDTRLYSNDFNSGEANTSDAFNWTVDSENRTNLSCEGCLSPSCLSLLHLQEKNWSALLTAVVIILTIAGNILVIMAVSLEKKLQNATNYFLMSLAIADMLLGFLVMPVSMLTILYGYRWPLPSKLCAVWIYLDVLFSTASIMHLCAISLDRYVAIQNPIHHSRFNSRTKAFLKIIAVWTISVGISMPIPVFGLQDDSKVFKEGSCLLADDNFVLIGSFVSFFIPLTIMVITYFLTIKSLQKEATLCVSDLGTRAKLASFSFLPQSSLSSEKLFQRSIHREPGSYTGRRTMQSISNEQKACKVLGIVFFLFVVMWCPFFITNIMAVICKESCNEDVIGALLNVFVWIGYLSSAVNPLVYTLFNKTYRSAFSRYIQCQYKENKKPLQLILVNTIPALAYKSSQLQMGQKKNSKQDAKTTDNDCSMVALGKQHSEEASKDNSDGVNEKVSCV
Chain of D(2) dopamine receptor (Homo sapiens) (P14416 whole entry, looked up): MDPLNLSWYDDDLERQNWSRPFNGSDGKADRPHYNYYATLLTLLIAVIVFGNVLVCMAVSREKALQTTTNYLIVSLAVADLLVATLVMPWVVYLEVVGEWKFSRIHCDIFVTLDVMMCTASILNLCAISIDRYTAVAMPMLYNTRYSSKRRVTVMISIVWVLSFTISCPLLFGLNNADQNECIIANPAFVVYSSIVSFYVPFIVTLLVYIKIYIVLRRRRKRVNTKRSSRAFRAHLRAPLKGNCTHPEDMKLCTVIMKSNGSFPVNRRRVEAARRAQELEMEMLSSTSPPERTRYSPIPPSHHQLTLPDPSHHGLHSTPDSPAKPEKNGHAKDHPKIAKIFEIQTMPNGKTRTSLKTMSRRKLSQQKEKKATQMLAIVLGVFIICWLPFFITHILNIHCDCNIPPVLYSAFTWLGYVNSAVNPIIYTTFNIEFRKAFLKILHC
Chain of Gonadotropin-releasing hormone receptor (Homo sapiens) (P30968 whole entry, looked up): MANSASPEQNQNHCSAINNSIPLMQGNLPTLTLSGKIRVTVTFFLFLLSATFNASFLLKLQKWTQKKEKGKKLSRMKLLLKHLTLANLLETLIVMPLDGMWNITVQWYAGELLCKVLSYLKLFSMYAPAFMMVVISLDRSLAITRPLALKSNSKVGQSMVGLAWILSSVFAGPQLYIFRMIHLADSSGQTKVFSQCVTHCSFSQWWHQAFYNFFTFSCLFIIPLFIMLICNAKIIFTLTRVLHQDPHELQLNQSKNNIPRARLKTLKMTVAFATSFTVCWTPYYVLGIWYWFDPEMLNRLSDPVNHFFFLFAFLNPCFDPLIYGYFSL
Chain of Beta-2 adrenergic receptor (Homo sapiens) (P07550 whole entry, looked up): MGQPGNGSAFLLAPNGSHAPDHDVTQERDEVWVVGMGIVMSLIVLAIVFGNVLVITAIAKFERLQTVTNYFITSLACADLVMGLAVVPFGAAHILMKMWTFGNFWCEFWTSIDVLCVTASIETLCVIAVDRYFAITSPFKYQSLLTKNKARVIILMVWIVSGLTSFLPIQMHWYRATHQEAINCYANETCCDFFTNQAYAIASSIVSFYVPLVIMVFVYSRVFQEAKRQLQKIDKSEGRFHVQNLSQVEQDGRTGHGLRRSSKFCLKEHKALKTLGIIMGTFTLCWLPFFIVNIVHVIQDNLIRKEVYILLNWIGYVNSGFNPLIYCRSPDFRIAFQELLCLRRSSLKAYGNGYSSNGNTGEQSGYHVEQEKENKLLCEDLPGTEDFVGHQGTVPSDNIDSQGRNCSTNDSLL
Chain of Muscarinic acetylcholine receptor M1 (Homo sapiens) (P11229 whole entry, looked up): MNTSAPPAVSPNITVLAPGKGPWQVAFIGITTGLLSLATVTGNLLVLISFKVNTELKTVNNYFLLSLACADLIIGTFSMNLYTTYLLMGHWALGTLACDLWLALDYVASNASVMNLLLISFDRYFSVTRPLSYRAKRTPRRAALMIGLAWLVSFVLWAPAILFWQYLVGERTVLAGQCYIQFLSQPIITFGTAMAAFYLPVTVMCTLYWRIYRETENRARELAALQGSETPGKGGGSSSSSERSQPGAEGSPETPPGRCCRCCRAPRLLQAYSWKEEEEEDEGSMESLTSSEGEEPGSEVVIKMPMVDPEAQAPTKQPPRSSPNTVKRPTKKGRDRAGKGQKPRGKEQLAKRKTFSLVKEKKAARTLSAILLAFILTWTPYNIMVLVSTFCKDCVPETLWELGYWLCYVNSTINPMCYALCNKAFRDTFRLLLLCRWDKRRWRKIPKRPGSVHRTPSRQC

CCOc1ccc(N)cc1
not listed: [19] | [20]
inactive: all other assays above

Cc1ccc(N)c(N)c1
active: [1] 4.87 µM and 68.6 µM
not listed: [9]
inactive: all other assays above

CCCOC(=O)c1cncn1C(C)c1ccccc1 (configuration not stated)
not listed: [16]
inactive: all other assays above

CCN(CC)CCN1C(=O)CN=C(c2ccccc2F)c2cc(Cl)ccc21
not listed: [8] | [19] | [20]
inactive: all other assays above

Cl/C=C\CCl
not listed: [11] | [20]
inactive: all other assays above

CSc1nnc(C(C)(C)C)c(=O)n1N
not listed: [13]
inactive: all other assays above

O=C(O)c1ccccn1
not listed: [16]
inactive: all other assays above

ClCC(Br)CBr (configuration not stated)
not listed: [13] | [16] | [20]
inactive: all other assays above

Cc1cccc(N)c1
not listed: [19] | [20]
inactive: all other assays above

NNC(=O)c1ccccc1
active: [1] 56 µM | [7] 41.9 µM
not listed: [20]
inactive: all other assays above

O=C(Cl)OCc1ccccc1
inactive: all assays above

Nc1ccc([As](=O)(O)O)cc1
not listed: [11] | [15]
inactive: all other assays above

COC(=O)c1sccc1S(=O)(=O)NC(=O)Nc1nc(C)nc(OC)n1
not listed: [9] | [20]
inactive: all other assays above

CCc1ccccc1C
not listed: [8] | [20]
inactive: all other assays above

CCOc1cc(C=O)ccc1O
not listed: [20]
inactive: all other assays above

CNCC(O)c1ccc(O)cc1 (configuration not stated)
not listed: [12] | [14] | [15] | [20]
inactive: all other assays above

Reference: PubChem BioAssay (Tox21)
